# From PubChem BioAssay (NCI)
# The panel holds about 79,000 compounds, 15% with a hit somewhere; the sample as a whole holds those more often. Unmarked numbers belong to inactive results. Activity calls are given as the source filed them. Cut-off read from the data, not from the text of the source: active = growth inhibition above about 70%; inactive = the rest.
# Assay: NCI Yeast Anticancer Drug Screen. Data for the cln2 rad14 strain (AID 165);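 note: 0% = growth equal to vehicle treated cultures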
# Conditions: S. cerevisiae cln2 rad14 strain, at 50.0 µM, active compounds read high
# Procedure, shortened: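 Readout is yeast growth inhibition versus vehicle-treated controls, using a strain with cln2 and rad14 alterations exposed to compound.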
row,SMILES,growth inhibition [%]
1,CC(NC(=O)C(CC(=O)OCc1ccccc1)NC(=O)OCc1ccccc1)c1ccccc1 (stereo not given),-21.6
2,C1CCC(N(CCN(C2CCCCC2)C2CCCCC2)C2CCCCC2)CC1,15.3
3,N=C1CCCC1C(=S)SCCC(N)=O (stereo not given),6.8
4,COC(=O)C(Cc1cc(OC)c(OC)c(OC)c1)(NC(=O)c1ccccc1)P(=O)(OC)OC (stereo not given),-51.6
5,CCCCCCCCCCCCCCCC(=O)OCC(COP(=O)(O)OC1CCC2(C)C(=CCC3C2CCC2(C)C(C(C)CCCC(C)C)CCC32)C1)OC(=O)CCCCCCCCCCCCCCC (stereo not given),-5.5
6,Cn1c(COc2ccc(/C=N\NC(=O)c3ccc(C(=O)N/N=C/c4ccc(OCc5c[n+]6ccccc6n5C)cc4)cc3)cc2)c[n+]2ccccc12,26.7
7,CC1(C)C(=NNC(=S)NN)C(C)(C)C1=NNC(=S)NN,18.9
8,COc1ccc(Nc2ccnc3cc(Cl)ccc23)cc1CCN,10.6
9,CCOC(=O)C(C)c1nc2cc(F)c(F)cc2[nH]c1=O (stereo not given),2.6
10,Cc1ccc(/C(=C/CN2CC3CCC(CC3)C2)c2ccccc2)cc1,-14.3
11,O=C1CCCCc2cccc(O)c21,24.3
12,CC(O)COC(C)COC(C)c1ccccc1 (stereo not given),-2.35
13,COc1cc(\C=N/N=C/C=C/c2ccccc2)cc(OC)c1OC,-10.7
14,CN(C)C(=O)C1C2CCC(C3CC32)C1C(=O)N(C)C (stereo not given),24.4
15,Cc1n[nH]c2ccccc2c1=O,-18.1
16,O=C(Nn1c(=S)[nH][nH]c1=S)c1ccccc1,-12.2
17,C=CC(=O)NC1CCCCC1,-8.9
18,OCC1CC(c2ccccc2)=NO1 (stereo not given),-20.2
19,CCOC(=O)c1[nH]c2ccsc2c1C[N+]1(C)CCCCC1,-3.7
20,COc1ccccc1C(=O)Nc1c(C)cccc1Cl,0.4
21,ICC1OCOC2C(CI)OCOC12 (stereo not given),-1.8

# Assay: NCI Yeast Anticancer Drug Screen. Data for the bub3 strain (AID 167)
# Conditions: S. cerevisiae bub3 mutant strain, at 50.0 µM, active compounds read high
# Procedure, shortened: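 Compounds were applied to a genetically altered yeast strain carrying a cell-cycle control defect. Growth inhibition was scored against vehicle-treated controls.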
row,SMILES,growth inhibition
1,CCCC(N)S(=O)(=O)O (stereo not given),6.1%
2,COC(=O)c1cc(-c2cccc3ccccc23)[nH]c(=O)c1C#N,-6.6%
3,C1CCC(C(C2CCCCC2)C2CCCCC2)CC1,-4.3%
4,Cc1cccc(-n2c(-c3ccccc3)cs/c2=N\N=C2/CSC(=O)N2Cc2ccccc2)c1,2.45%
5,CC(=O)N1CCC(=O)/C(=C/c2ccccc2)C1,17.6%
6,CCCNC(=O)N(CCN(C)C)S(=O)(=O)c1ccc(Cl)cc1,-21.1%
7,Cc1cccn2nnnc12,1.65%
8,O=c1[nH]c(=O)n(C2OC(COP(=O)(O)OP(=O)(O)O)C(O)C2O)cc1F (stereo not given),0.75%
9,CCCc1cc2c3c(c(=O)oc2cc1O)CCCC3,92.7% (active)
10,COC(=O)c1ccccc1NC(=O)c1cccc(Cl)c1,30.4%
11,Cn1c2c(c3ccccc31)CCCC2,4.5%
12,O=c1[nH]nc(S(=O)(=O)N2CCCC2)c(=O)[nH]1,-4.15%
13,CC(C)(C)c1cc(C(=O)O)ccc1C(=O)O,-26.4%
14,Cn1ncc2c(NCCc3ccccc3)nc(Cl)nc21,8.1%
15,CNC(=O)N(C)c1cc(N(C)C)nc(OC)n1,-20.8%
16,O=C1c2ccccc2C(=O)N1CCc1ccccn1,-0.45%
17,O=C1OC(=O)C2CCC12 (stereo not given),12.5%
18,CC(=O)NC1(C)C(=O)N=C(N)N=C1N (stereo not given),-4.9%
19,CC1OC(OC2C(OC(=O)[C@@H]3CC(C)(C)C[C@@H]4C5=CC[C@@H]6[C@@]7(C)C[C@H](O)[C@H](OC8OC(CO)C(O)C(O)C8O)[C@@](C)(CO)C7[C@H](O)C[C@@]6(C)[C@]5(C)C[C@@H](O)[C@H]43)OCC(O)C2O)C(O)C(O)C1O (stereo not given in full),1%
20,CC(NC(=O)C(CC(=O)OCc1ccccc1)NC(=O)OCc1ccccc1)c1ccccc1 (stereo not given),-17.4%
21,C1CCC(N(CCN(C2CCCCC2)C2CCCCC2)C2CCCCC2)CC1,5.6%
22,N=C1CCCC1C(=S)SCCC(N)=O (stereo not given),-30.8%
23,COC(=O)C(Cc1cc(OC)c(OC)c(OC)c1)(NC(=O)c1ccccc1)P(=O)(OC)OC (stereo not given),1.05%
24,CCCCCCCCCCCCCCCC(=O)OCC(COP(=O)(O)OC1CCC2(C)C(=CCC3C2CCC2(C)C(C(C)CCCC(C)C)CCC32)C1)OC(=O)CCCCCCCCCCCCCCC (stereo not given),-3.1%
